JMJD2A Tudor inh: qHTS Assay for Inhibitors of JMJD2A-Tudor Domain; Potency, µM (highest dose often 114 µM), usual class: inhibitors; Lysine-specific demethylase 4A (Homo sapiens), O75164; AlphaScreen JMJD2A-Tudor / H3K4me3 peptide binding; actives 4.4% (n = 390,000); note: nearly all actives have a fitted effect of over 50% in size
PLK1 PBD block: qHTS for Inhibitors of PLK1-PDB (polo-like kinase 1 - polo-box domain): Primary Screen. Serine/threonine-protein kinase PLK1 (Homo sapiens), P53350. Plk1 PBD binding of FITC phosphopeptide, fluorescence polarization. Potency, µM, actives largely listed as inhibitors. actives 2.8% (n = 360,000). AID 720504, 2013; note: series mostly up to about 57 µM; nearly all actives have a fitted effect of over 65% in size
12-LOX inh: Primary qHTS assay for inhibitors of human arachidonate 12S-lipoxygenase (ALOX12): Round 2 | Potency, µM (series often up to 108 µM), usual class: inhibitors | purified 12hLO, xylenol orange hydroperoxide absorbance | actives 1.1% (n = 580,000) | Polyunsaturated fatty acid lipoxygenase ALOX12 (Homo sapiens), P18054 | AID 1671190, 2021
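Purified human 12hLO (150 nM final) in 25 mM Hepes, 0.01% Triton X-100, pH 7.0 was preincubated 15 min at room temperature with compound. Then 40 uM arachidonic acid was added, 30 min. Hydroperoxide was read by Fe-XO absorbance ratio 573/405 nm.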
BAZ2B inh: qHTS Assay for Inhibitors of BAZ2B; AID 504333, 2011; actives 4.4% (n = 360,000); Potency, µM (highest dose often 114 µM), actives largely listed as inhibitors; Bromodomain adjacent to zinc finger domain protein 2B (Homo sapiens), Q9UIF8; AlphaScreen BAZ2B-H3K14Ac peptide displacement; note: nearly all actives have a fitted effect of over 60% in size
Target sequence (Q9UIF8 whole entry, looked up, the tested form may be a part): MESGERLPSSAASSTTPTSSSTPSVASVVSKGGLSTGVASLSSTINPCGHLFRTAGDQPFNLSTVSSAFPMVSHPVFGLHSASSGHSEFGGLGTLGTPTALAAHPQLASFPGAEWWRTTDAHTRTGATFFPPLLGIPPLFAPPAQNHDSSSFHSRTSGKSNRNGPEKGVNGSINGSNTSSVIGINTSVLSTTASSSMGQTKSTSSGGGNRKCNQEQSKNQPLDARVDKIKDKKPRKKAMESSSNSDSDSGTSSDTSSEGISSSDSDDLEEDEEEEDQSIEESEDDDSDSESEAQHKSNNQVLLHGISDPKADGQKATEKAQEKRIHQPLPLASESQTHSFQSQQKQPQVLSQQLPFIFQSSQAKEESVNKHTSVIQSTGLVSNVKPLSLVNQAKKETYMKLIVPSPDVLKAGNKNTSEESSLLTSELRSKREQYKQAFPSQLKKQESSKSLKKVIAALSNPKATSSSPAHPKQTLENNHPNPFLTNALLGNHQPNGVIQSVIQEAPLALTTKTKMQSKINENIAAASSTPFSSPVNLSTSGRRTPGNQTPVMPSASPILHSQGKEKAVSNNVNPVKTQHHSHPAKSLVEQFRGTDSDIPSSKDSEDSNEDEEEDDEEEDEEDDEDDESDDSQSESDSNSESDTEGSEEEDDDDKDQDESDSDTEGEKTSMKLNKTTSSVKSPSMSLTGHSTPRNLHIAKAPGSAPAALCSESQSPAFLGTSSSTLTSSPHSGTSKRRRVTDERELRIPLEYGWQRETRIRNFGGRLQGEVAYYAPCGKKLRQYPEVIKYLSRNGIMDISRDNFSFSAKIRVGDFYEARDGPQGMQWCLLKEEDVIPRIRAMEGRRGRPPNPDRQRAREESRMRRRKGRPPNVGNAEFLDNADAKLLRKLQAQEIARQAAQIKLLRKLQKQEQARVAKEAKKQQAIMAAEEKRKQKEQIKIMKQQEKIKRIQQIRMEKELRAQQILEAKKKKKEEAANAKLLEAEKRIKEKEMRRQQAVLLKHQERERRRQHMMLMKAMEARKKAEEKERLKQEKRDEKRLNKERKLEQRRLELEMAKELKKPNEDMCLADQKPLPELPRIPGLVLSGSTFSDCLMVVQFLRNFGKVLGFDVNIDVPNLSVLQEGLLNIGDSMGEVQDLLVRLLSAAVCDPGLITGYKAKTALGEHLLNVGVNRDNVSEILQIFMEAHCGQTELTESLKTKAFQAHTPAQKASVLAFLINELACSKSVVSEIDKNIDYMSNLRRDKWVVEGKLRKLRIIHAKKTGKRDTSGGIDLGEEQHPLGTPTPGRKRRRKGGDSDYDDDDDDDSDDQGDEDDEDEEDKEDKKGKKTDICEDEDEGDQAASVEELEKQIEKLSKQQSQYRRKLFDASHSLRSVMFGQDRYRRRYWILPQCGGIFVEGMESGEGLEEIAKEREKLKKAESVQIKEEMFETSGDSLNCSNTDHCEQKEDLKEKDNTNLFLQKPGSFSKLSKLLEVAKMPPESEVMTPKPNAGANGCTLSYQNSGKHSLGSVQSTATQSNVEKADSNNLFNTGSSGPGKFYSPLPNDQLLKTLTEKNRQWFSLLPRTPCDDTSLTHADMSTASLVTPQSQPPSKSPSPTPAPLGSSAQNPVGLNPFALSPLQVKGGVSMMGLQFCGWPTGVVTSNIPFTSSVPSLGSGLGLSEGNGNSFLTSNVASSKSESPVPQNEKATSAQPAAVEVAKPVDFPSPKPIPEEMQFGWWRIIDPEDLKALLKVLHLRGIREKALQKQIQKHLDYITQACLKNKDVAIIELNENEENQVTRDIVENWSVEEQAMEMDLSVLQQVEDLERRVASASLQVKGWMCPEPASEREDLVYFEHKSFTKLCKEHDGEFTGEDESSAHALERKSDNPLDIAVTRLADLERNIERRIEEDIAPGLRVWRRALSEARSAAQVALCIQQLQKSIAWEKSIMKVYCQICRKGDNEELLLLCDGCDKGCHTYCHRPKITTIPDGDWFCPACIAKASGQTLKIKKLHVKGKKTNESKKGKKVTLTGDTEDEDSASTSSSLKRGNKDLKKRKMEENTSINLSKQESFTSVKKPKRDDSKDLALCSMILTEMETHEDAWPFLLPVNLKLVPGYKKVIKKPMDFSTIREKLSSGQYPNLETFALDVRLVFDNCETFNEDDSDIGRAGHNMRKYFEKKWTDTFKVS
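AlphaScreen displacement: compounds (up to 110uM) incubated 30 min at room temperature with a preformed 50 nM BAZ2B/50 nM biotinylated H3K14Ac peptide complex in PBS pH 7.4 with Tween-20. Donor and acceptor beads at 10 ug/mL final added, 20 min light-protected before reading.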
HP1b binding inh: HTS for Inhibitors of HP1-beta Chromodomain Interactions with Methylated Histone Tails; AlphaScreen HP1-beta / biotin-H3K9me3 peptide binding; Chromobox protein homolog 1 (Homo sapiens), P83916; actives 0.56% (n = 390,000); Potency, µM (doses to about 114 µM), usual class: inhibitors; note: nearly all actives have a fitted effect of over 70% in size
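HP1-beta protein (50 nM final) preincubated 30 min at room temperature with biotinylated H3(1-18)K9me3 peptide (50 nM) in PBS pH 7.4, 0.01% Tween-20, then compound added for 30 min. AlphaScreen streptavidin donor/nickel chelate acceptor beads (10 ug/mL final), 30 min dark, luminescence read.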
G9a block: qHTS Assay for Inhibitors of Histone Lysine Methyltransferase G9a; actives 8.8% (n = 350,000); Potency, µM (series often up to 102 µM), actives largely listed as inhibitors; G9a H3K9 monomethylation, AlphaScreen, 2 h; AID 504332, 2011; note: nearly all actives have a fitted effect of over 75% in size
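AlphaScreen detection with an anti-monomethyl H3K9 antibody quantified product after a 2 h room-temperature reaction containing 500 nM biotinylated H3K9 peptide, 20 µM SAM and 20 nM enzyme, which had been preincubated 15 min with compound.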
Each line names hits and unclear results; the compound was inactive in the other large screens. Rows were chosen to be rich in hits. Some 9% of all compounds tested hit in one or more screens of this group. Calls come from the whole dose curve; as a rule, active = well fitted curve in the direction sought with a large enough effect; inconclusive = small, poorly fitted or top-dose-only effect, or another doubt; inactive = no such curve, though single readings can be large; an effect the other way counts as inactive or inconclusive.

O=C(O)C(Cc1c[nH]c2ccccc12)NS(=O)(=O)c1ccc2ccccc2c1 (stereo not drawn)	none
Cc1ccc(C2C(C(=O)c3cc4ccccc4o3)=C(O)C(=O)N2c2cc(C)on2)cc1 (stereo not drawn)	JMJD2A Tudor inh inconclusive, PLK1 PBD block 18.9µM, 12-LOX inh inconclusive, BAZ2B inh inconclusive
CC(C)(C)NC(NC(=O)c1ccco1)C(Cl)(Cl)Cl (stereo not drawn)	none (no result: JMJD2A Tudor inh, PLK1 PBD block, BAZ2B inh, HP1b binding inh, G9a block)
CS(=O)(=O)N1CCN(C(=O)Cn2nc3c(cc2=O)CCCC3)CC1	none (no result: JMJD2A Tudor inh, PLK1 PBD block, BAZ2B inh, HP1b binding inh, G9a block)
COc1ccc(Cl)cc1C(=O)NC1CCN(c2cc(-c3cccs3)[nH]n2)C1 (stereo not drawn)	none (no result: JMJD2A Tudor inh, PLK1 PBD block, BAZ2B inh, HP1b binding inh, G9a block)
O=C(O)C(Oc1ccc2cc(-c3ccc(Cl)cc3)c(=O)oc2c1)c1ccccc1 (stereo not drawn)	PLK1 PBD block 42µM, 12-LOX inh inconclusive (no result: G9a block)
O=C(CCc1ccc(S(=O)(=O)NC2CCCCC2)cc1)NCc1ccccn1	G9a block inconclusive
O=C(NC(=S)Nc1cccnc1)c1cccc(Br)c1	G9a block 35.5µM
CCOc1ccccc1NC(=O)/C=C/c1ccc(S(=O)(=O)N2CCOCC2)cc1	G9a block 50.1µM
O=C(c1ccccc1)N1CCN(C(=O)c2ccccc2)CC1	G9a block inconclusive
CCOC(=O)N1CCN(C(=O)c2ccc3c(c2)N(CC)CCS3)CC1	12-LOX inh inconclusive, G9a block 35µM
OCCCn1c(C2CCCN2c2nc(-c3ccc(Cl)cc3)cs2)nc2cc(Cl)c(Cl)cc21 (stereo not drawn)	PLK1 PBD block inconclusive (no result: BAZ2B inh, G9a block)
COc1ccc(Nc2cc(C)nc(-n3nc(C)cc3C)n2)cc1Cl	JMJD2A Tudor inh inconclusive, BAZ2B inh 6.3µM (no result: PLK1 PBD block)
CN(C)CCN(C(=O)/C=C/c1cccs1)c1nc2c(F)cc(F)cc2s1	JMJD2A Tudor inh 40µM, 12-LOX inh inconclusive, BAZ2B inh inconclusive, HP1b binding inh inconclusive, G9a block inconclusive
CC(=NCCCn1ccnc1)C1=C(O)c2ccccc2C1=O	BAZ2B inh 45µM
Cc1nc(NCc2ccco2)nc2c1C(=O)CC(C)C2 (stereo not drawn)	12-LOX inh inconclusive
COC(=O)c1cccc(NC(=O)c2cc(=O)c3ccccc3o2)c1	none (no result: JMJD2A Tudor inh, PLK1 PBD block, BAZ2B inh, HP1b binding inh, G9a block)
COc1cccc2cc(C(=O)OC(C)C(=O)c3ccc(Cl)cc3)c(=O)oc12 (stereo not drawn)	none (no result: JMJD2A Tudor inh, PLK1 PBD block, BAZ2B inh, HP1b binding inh, G9a block)
CC(=O)C1=C(C)N(Cc2ccc(F)cc2)C(=S)NC1c1cccc(Cl)c1 (stereo not drawn)	12-LOX inh 44.7µM (no result: JMJD2A Tudor inh, PLK1 PBD block, BAZ2B inh, HP1b binding inh, G9a block)
COc1cc2c(cc1OC)C(c1ccccc1O)N(C1CC(=O)N(c3ccccc3)C1=O)CC2 (stereo not drawn)	G9a block 8.9µM
Cc1c(Cl)cnc(NC(=O)CSc2nnc3ccccn23)c1Cl	none
NC(=O)CSc1nnc(NC(=O)C2CC(=O)N(c3ccc(F)cc3)C2)s1 (stereo not drawn)	PLK1 PBD block inconclusive, 12-LOX inh inconclusive, BAZ2B inh inconclusive (no result: G9a block)
CCCSCCCNC(=O)Cn1nc(CC)n2c(cc3c(OC)cccc32)c1=O	G9a block inconclusive
Cc1ccc(Cn2c(=N)n(CC(=O)c3ccc([N+](=O)[O-])cc3)c3ccccc32)cc1	12-LOX inh inconclusive, G9a block 50µM
COc1ccc(-c2c3c(=O)n(C)c(=O)n(C)c3cn2-c2ccccc2)cc1	12-LOX inh inconclusive, G9a block inconclusive
Fc1ccccc1NCc1nnc2n1CCCCC2	none (no result: JMJD2A Tudor inh, PLK1 PBD block, BAZ2B inh, HP1b binding inh, G9a block)
CCc1ccc(S(=O)(=O)N2CCCC(N3CCN(c4ccc(OC)cc4)CC3)C2)cc1 (stereo not drawn)	JMJD2A Tudor inh 39.8µM, 12-LOX inh inconclusive, BAZ2B inh 14.1µM, HP1b binding inh inconclusive, G9a block 39.8µM
CCOC(=O)C1(Cc2ccccc2C(F)(F)F)CCN(CCCn2cccn2)CC1	none
Cc1ccccc1-n1c(Cc2cccs2)n[nH]c1=S	JMJD2A Tudor inh 8.91µM, 12-LOX inh inconclusive, G9a block inconclusive

Assay outcomes deposited in PubChem BioAssay by National Center for Advancing Translational Sciences (NCATS).
